# Test results published in ChEMBL document CHEMBL2218924, “A broad activity screen in support of a chemogenomic map for kinase signalling research and drug discovery” (Biochem J, 2013).
# Key:
# [1] = biological target: T1, Inhibitor of nuclear factor kappa-B kinase subunit alpha (Homo sapiens) (UniProt O15111); conditions: at 10 µM
# T1 sequence (whole entry): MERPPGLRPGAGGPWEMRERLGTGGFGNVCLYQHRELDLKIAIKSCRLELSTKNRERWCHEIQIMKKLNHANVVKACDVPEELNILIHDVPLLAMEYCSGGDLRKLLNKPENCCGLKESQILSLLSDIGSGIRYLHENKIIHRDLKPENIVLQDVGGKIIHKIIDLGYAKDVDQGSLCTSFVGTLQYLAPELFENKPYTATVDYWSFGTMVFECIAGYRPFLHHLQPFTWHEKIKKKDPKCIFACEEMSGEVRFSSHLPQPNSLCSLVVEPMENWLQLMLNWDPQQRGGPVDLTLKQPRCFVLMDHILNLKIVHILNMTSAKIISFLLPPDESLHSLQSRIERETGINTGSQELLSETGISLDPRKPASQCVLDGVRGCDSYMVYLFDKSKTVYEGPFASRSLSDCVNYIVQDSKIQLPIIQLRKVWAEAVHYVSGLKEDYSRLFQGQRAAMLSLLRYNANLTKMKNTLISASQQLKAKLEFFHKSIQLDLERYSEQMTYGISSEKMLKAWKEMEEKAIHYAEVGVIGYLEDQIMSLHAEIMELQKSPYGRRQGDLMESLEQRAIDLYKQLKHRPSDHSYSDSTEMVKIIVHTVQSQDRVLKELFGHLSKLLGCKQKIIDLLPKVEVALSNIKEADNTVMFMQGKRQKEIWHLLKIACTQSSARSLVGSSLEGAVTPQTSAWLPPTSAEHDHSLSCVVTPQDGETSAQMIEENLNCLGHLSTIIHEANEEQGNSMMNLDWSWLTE
# [2] = biological target: T2, Inhibitor of nuclear factor kappa-B kinase subunit beta (Homo sapiens) (UniProt O14920); conditions: at 10 µM
# T2 sequence (whole entry): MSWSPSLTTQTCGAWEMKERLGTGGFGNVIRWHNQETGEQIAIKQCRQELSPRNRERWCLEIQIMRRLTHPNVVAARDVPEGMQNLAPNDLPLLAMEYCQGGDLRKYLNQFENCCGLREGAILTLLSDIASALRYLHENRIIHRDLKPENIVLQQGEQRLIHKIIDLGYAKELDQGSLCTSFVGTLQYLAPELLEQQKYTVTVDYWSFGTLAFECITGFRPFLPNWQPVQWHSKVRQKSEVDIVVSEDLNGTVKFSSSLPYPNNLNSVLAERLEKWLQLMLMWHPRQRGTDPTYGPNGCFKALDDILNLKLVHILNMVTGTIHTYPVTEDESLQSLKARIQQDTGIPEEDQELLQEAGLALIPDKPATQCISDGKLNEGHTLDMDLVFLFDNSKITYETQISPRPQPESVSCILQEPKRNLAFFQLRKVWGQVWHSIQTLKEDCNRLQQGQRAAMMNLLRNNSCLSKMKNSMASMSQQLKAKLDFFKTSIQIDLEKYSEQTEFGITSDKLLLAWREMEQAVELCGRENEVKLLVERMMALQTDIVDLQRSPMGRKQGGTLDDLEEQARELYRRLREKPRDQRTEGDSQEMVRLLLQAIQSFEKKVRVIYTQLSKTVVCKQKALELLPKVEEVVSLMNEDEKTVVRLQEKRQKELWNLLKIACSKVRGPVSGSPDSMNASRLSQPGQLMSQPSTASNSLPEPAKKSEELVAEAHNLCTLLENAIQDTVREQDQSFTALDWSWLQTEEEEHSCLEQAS
# [3] = biological target: Insulin receptor (Homo sapiens) (UniProt P06213); conditions: at 1 µM
# Chain of Insulin receptor (Homo sapiens) (P06213 28-758 limits assumed): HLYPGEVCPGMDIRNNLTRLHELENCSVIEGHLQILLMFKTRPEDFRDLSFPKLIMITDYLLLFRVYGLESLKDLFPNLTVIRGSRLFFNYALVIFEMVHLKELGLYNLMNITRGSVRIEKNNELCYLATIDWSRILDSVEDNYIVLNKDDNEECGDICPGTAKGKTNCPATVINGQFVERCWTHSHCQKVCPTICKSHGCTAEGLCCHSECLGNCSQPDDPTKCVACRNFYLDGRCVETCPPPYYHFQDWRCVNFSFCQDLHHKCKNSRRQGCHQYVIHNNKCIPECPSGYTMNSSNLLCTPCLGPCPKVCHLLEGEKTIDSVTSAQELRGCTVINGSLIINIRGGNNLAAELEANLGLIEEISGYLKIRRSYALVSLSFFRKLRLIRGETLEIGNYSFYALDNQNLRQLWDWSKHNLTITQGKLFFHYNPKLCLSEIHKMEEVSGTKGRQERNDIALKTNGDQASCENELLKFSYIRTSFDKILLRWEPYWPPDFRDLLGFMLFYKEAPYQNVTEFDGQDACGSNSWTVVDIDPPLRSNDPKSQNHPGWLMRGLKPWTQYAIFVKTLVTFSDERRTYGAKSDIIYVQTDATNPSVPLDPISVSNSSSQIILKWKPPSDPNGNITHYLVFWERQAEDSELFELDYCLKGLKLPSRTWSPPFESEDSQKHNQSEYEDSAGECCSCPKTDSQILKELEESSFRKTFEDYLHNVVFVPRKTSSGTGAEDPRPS
# Chain of Insulin receptor (Homo sapiens) (P06213 763-1382 limits assumed): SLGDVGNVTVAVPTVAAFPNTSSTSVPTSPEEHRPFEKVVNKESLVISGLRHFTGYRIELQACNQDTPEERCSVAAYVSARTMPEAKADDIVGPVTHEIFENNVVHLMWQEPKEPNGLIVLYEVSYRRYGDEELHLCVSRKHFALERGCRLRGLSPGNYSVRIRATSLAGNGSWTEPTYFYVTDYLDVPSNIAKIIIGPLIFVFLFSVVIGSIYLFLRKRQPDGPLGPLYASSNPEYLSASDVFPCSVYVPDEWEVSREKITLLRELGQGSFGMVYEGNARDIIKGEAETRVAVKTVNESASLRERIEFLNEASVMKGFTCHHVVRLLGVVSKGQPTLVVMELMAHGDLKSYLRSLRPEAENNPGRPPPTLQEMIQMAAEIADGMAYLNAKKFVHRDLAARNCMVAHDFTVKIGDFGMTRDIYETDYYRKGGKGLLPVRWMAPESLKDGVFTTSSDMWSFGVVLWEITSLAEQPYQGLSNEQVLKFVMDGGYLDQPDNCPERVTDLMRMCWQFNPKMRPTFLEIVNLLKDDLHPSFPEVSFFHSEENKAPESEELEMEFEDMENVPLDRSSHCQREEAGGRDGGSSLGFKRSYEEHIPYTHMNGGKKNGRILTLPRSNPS
# [4] = biological target: Interleukin-1 receptor-associated kinase 1 (Homo sapiens) (UniProt P51617); conditions: at 1 µM
# Chain of Interleukin-1 receptor-associated kinase 1 (Homo sapiens) (P51617 whole entry, looked up): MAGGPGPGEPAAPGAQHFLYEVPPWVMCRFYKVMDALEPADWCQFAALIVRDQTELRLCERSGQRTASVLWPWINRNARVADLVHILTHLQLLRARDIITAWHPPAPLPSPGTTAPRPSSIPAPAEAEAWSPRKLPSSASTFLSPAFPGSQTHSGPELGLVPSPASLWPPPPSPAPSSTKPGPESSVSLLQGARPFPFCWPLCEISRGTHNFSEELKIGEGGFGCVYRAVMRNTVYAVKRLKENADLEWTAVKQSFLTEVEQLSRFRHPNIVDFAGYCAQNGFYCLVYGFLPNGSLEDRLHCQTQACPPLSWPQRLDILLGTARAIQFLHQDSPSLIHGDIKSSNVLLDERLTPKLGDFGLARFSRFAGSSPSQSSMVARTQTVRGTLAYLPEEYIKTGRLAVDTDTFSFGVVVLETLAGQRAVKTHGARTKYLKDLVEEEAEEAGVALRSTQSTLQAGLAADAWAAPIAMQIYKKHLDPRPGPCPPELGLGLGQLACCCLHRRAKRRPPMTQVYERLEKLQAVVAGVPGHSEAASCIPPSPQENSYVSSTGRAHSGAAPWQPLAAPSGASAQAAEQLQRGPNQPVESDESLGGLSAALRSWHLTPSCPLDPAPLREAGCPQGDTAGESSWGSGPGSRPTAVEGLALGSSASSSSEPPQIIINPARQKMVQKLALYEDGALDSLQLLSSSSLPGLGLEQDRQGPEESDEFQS
# [5] = biological target: Interleukin-1 receptor-associated kinase 1 (Homo sapiens) (UniProt P51617); conditions: at 10 µM
# [6] = biological target: T1, Inhibitor of nuclear factor kappa-B kinase subunit alpha (Homo sapiens); conditions: at 1 µM
# [7] = biological target: Insulin receptor (Homo sapiens) (UniProt P06213); conditions: at 1 µM; remark: listed apart in the source
# [8] = biological target: Insulin receptor (Homo sapiens) (UniProt P06213); conditions: at 10 µM
# [9] = biological target: T2, Inhibitor of nuclear factor kappa-B kinase subunit beta (Homo sapiens); conditions: at 1 µM
# [10] = biological target: Insulin receptor (Homo sapiens) (UniProt P06213); conditions: at 10 µM; remark: listed apart in the source
SMILES,residual activity [1],residual activity [2],residual activity [3],residual activity [4],residual activity [5],residual activity [6],residual activity [7],residual activity [8],residual activity [9],residual activity [10]
c1cc(-c2cnn3cc(-c4ccc(OCCN5CCCCC5)cc4)cnc23)ccn1,86%,85%,138%,23%,2%,–,–,–,–,–
N/C(=N\[N+](=O)[O-])N/N=C\c1ccc(-c2cccc([N+](=O)[O-])c2)o1,–,99%,–,–,–,–,–,–,–,–
CCn1cnc2c(Nc3cccc(Cl)c3)nc(N[C@@H]3CCCC[C@@H]3N)nc21,89%,93%,–,85%,64%,99%,70%,34%,–,–
O=C1Nc2ccc3ncsc3c2/C1=C/c1c[nH]cn1,1%,25%,85%,28%,7%,8%,80%,36%,68%,31%
COc1cc(OC)c(/C=C2\C(=O)Nc3ccccc32)c(OC)c1,–,–,82%,100%,103%,–,98%,91%,–,86%
O=C1NC(=O)c2c1c1c3ccccc3n3c1c1c2c2ccccc2n1C1CCC3O1,73%,–,94%,–,–,93%,100%,88%,–,79%
COc1ccc2c(c1)/C(=C/c1cnc[nH]1)C(=O)N2,23%,59%,–,–,37%,74%,–,–,–,–
O=C1c2ccccc2-c2nc3nnnn3nc21,–,81%,121%,109%,103%,–,104%,109%,111%,102%
O=[N+]([O-])/C=C/c1ccc2c(c1)OCO2,94%,95%,117%,95%,83%,91%,96%,102%,98%,85%
COc1cc2ncnc(Nc3ccc(OCc4ccccc4)cc3)c2cc1OC,99%,103%,115%,81%,102%,105%,102%,104%,117%,98%
COC(=O)[C@@]1(O)C[C@H]2O[C@]1(C)n1c3ccccc3c3c4c(c5c6ccccc6n2c5c31)C(=O)NC4,3%,3%,42%,1%,0%,2%,7%,0%,17%,20%
CCc1nc(-c2ccc(OC)cc2)[nH]c1-c1ccncc1,104%,112%,–,–,–,100%,–,–,119%,–
C[S+]([O-])c1ccc(-c2nc(-c3ccc(F)cc3)c(-c3ccncc3)[nH]2)cc1 (stereo unspecified),96%,101%,94%,108%,97%,113%,103%,98%,104%,129%
COc1ccc2c(c[n+](C)c3c4cc5c(cc4ccc23)OCO5)c1OC,83%,84%,–,96%,83%,97%,99%,84%,–,130%
O=c1[nH]c2ccccc2n1C1CCN(Cc2ccc(-c3nc4cc5[nH]cnc5cc4nc3-c3ccccc3)cc2)CC1,109%,102%,119%,103%,88%,118%,103%,98%,101%,75%
CC(C)[C@H](CO)Nc1nc(Nc2cccc(Cl)c2)c2ncn(C(C)C)c2n1,–,–,81%,81%,23%,–,34%,4%,116%,33%
CC(C)(C)c1cc(C=C(C#N)C#N)cc(Br)c1O,99%,99%,122%,117%,107%,101%,109%,105%,98%,108%
